According to PubChem BioAssay AID2314 (National Center for Advancing Translational Sciences (NCATS), 2010):
In all, about 300,000 compounds went through this assay and about 37,000 (12%) were called active. This is one part of a sample in which actives are shown more often than they occur. A number with no mark means an inactive call. No stated cut-off is given here; in the data, active means max response mostly above about 13% (no sharp cut-off); inactive means mostly below about 14%.

Experiment: Cycloheximide Counterscreen for Small Molecule Inhibitors of Shiga Toxin; further: read at 38.3 µM for the half of the compounds with a filed dose; 0% is about no effect
Settings: cell reporter, cycloheximide protein synthesis inhibition counterscreen; hits give high values
Compound `O=C(NCc1ccc2c(c1)OCO2)c1cc2c(s1)CS(=O)(=O)C2` has a max response of -5.16%. For `O=C(Nc1ccc(N2CCCC2=O)cc1)c1cncc(Br)c1`, the max response was 1.75%. With `COc1cccc(CN(C)C(=O)CC23CC4CC(CC(C4)C2)C3)c1OC` the max response was -3.61%. For `Cn1c(N)c(C(=O)COC(=O)C23CC4CC(CC(C4)C2)C3)c(=O)n(C)c1=O`, the max response was -2.04%. For `CCN(CC)S(=O)(=O)c1ccc2nc(COC(=O)c3n[nH]c4ccccc34)[nH]c2c1`, the max response was -0.99%. With `S=C(c1ccccc1)N1CCCC1` the max response was -0.586%. With `Cc1cc(C)c2nc(-c3ccco3)cc(C(=O)O)c2c1` the max response was 0.856%. `CCOc1ccc2nc(/N=C/c3nc(-c4ccccc4)oc3O)sc2c1` gave a max response of -1.31%. Compound `CC(=O)Nc1ccc(-c2csc(NC(=O)Nc3ccccc3)n2)cc1` has a max response of 10.8%. For `CCC(C)[C@@H](N)C(=O)O` (stereo partly drawn), the max response was -4.08%. With `Fc1ccc(CNc2nc3ccccc3n3nnnc23)cc1` the max response was 13.3% (active). `CC(CC(=O)O)C(=O)c1ccc(Cl)c([N+](=O)[O-])c1` (stereo not drawn) gave a max response of -0.656%. In the case of `CCCCc1nc2cc(C(=O)N3CCCCC3CCO)ccc2o1` (stereo not drawn), the max response is reported as 45.9% (active). Compound `CCOC(=O)N1CCC(N2Cc3cccc(C(=O)Nc4ccc(S(=O)(=O)N(CC)CC)cc4)c3C2=O)CC1` has a max response of -7.45%. In the case of `COc1ccccc1CNC(=O)C1CCN(S(=O)(=O)c2ccc3c(c2)CC(C)N3C(=O)C2CC2)CC1` (stereo not drawn), the max response is reported as 1.43%. With `O=C(CN1C(=O)COc2ccc(Cl)cc21)Nc1ccc(N2CCOCC2)cc1` the max response was 1.87%. In the case of `Cc1cccc(N2C(=O)SC(SC(=Nc3ccccc3)Nc3ccccc3)C2=O)c1` (stereo not drawn), the max response is reported as 50% (active). `O=C(c1cn(-c2ccccc2)nc1-c1cc2ccccc2oc1=O)N1CCOCC1` showed a max response of 6.82%. Work on `Cc1ccc(NC(=O)CSc2sc3c(O)cc(=O)[nH]c3c2C#N)cc1C` yielded a max response of -5.26%. With `Cc1nc2ccc(C(=O)O)cc2[nH]1` the max response was -7.8%. With `Cc1no[n+]([O-])c1COc1ccccc1/C=C1\NC(=S)NC1=O` the max response was 5.18%. For `CCOc1ccc(NCCC(=O)c2ccc3c(c2)OCO3)cc1`, the max response was 14.4% (active). Work on `Cc1cc(C)c(S(=O)(=O)N2CCOCC2)cc1C` yielded a max response of 1.22%. Work on `CC(C)(C)[Si](OCC[C@@H]1C[C@@]1(C)[C@@H](NP(=O)(c1ccccc1)c1ccccc1)c1ccccc1)(c1ccccc1)c1ccccc1` yielded a max response of -2.22%. `C[n+]1ccc(/C=C/c2c[nH]c3ccccc23)cc1` showed a max response of 0.857%. In the case of `COc1ccc(NC(=O)N2CCCC(C(=O)Nc3ccccc3OC)C2)cc1` (stereo not drawn), the max response is reported as -2.82%. Compound `COc1ccc(CCNC(=O)CCNS(=O)(=O)c2cc(Br)cnc2N)cc1OC` has a max response of 13.2%. Compound `CC(=O)NC(Cc1c[nH]c2ccccc12)C(=O)NCCc1ccccc1` (stereo not drawn) has a max response of -4.02%. Compound `COc1ccc(CCNc2nc(C)cc(C)n2)cc1OC` has a max response of -4.51%. For `COc1cccc(/C=N\NC(=O)C2=NNC(=O)C2C)c1O` (stereo not drawn), the max response was 32.5% (active). With `O=C(CSc1nc2ncccc2[nH]1)Nc1ccc2c(c1)OCCO2` the max response was 25.8% (active). With `COc1ccc(/C=C2\SC(=S)N(CCC(=O)Nc3ccccn3)C2=O)cc1OC` the max response was -7.17%. With `CC(C)=CCCC1(C)C=Cc2c(ccc3c2[nH]c2cc(O)c(C)cc23)O1` (stereo not drawn) the max response was 14% (active). With `CC(C)Oc1c(Br)cc(Br)cc1/C=N/NC(N)=S` the max response was -0.405%. In the case of `CCOc1ccc(CN2CCN(CCCc3ccccc3)C(CCO)C2)cc1` (stereo not drawn), the max response is reported as -3%. For `CCOC(=O)c1nn(-c2cccc(C)c2)cc1C(=O)c1ccccc1`, the max response was 43.2% (active). In the case of `COc1ccc(NC(=O)CS(=O)(=O)c2ccccc2)cc1`, the max response is reported as 26.3% (active). Compound `CC(C)c1nc2ccc(C(=O)O)cc2[nH]1` has a max response of 7.51%. Work on `O=S(=O)(c1ccc(Br)cc1)c1nc(-c2ccccc2)oc1N1CCOCC1` yielded a max response of 4.42%. With `CCc1ccc(-c2nc(SCC(=O)NC3CCCC3)n[nH]2)cc1` the max response was 18.2% (active). With `Cc1cc(OC(=O)c2c(Cl)cccc2Cl)nc(C)n1` the max response was -0.567%. `CC(=O)c1sc(NC(=O)CCCOc2ccccc2C)nc1C` gave a max response of 1.03%. In the case of `Clc1ccc(-c2cc(-c3ccccn3)on2)c(Cl)c1`, the max response is reported as 29.5% (active). `CCc1ccc(CNC(=O)C2CCN(c3nnc(C)c4c(C)n(-c5ccc(C)cc5)nc34)CC2)cc1` showed a max response of -4.27%. Compound `O=C(O)CCn1c(O)c(C=C2N=c3ccccc3=N2)sc1=S` has a max response of -1.81%. For `Cc1cc(-c2n[nH]c(=S)n2/N=C/C(Br)=C/c2ccccc2)n[nH]1`, the max response was 95.8% (active). For `CC(C)=CCN1CCN(CCCc2ccccc2)CC1CCO` (stereo not drawn), the max response was -0.846%. `COc1ccc(C(=O)N2CCc3cc(OC)c(OC)cc3C2c2cccc([N+](=O)[O-])c2)cc1` (stereo not drawn) gave a max response of 0.684%. For `O=C(NCC1CC1)C1(C(F)(F)F)C/C(=C\CCO)CCCO1` (stereo not drawn), the max response was -3.88%. `Cc1ccc(CC2CC(=O)N(c3ccc4c(c3)OCCO4)C2=O)cc1` (stereo not drawn) showed a max response of 21.2%. `COc1ccc(CNC(=O)c2c[nH]c3c(OC)cc(OC)cc3c2=O)cc1` showed a max response of 2.74%. `O=C1Nc2cc(Cl)c(Cl)cc2N(O)N1c1ccccc1Cl` gave a max response of 4.44%. `Cc1ccn2c(c1)nc(=O)c1cc(S(=O)(=O)N3CCC(C)CC3)ccc12` showed a max response of -3.62%. `Cc1cccc(NC(=S)Nc2ccc(Cl)c(Cl)c2)c1` showed a max response of -1.87%. `Cc1ccccc1CC1(CO)CCCN(C(=O)c2cc(-c3ccccc3)no2)C1` (stereo not drawn) gave a max response of 13.4%. For `COc1ccc(CCNC(=O)C(=O)NCC2OCCN2S(=O)(=O)c2ccc(F)cc2)cc1OC` (stereo not drawn), the max response was 1.66%. For `O=C(Nc1nncs1)c1ccccc1NS(=O)(=O)c1cccs1`, the max response was 2.77%. In the case of `COC(=O)c1ccc(COc2cc([N+](=O)[O-])cc3cccnc23)cc1`, the max response is reported as 0.536%. For `CCCCCCN=C(CC)c1c(O)n(CCCC)c(=O)[nH]c1=O`, the max response was -2.56%. For `O=C(Cc1ccccc1)NCc1ccc(F)cc1`, the max response was 42.5% (active). For `Cc1cccc(CSc2nnc(NC(=O)CSc3nnc(C)s3)s2)c1`, the max response was 10.9%. Compound `CCCN1Cc2cccc(C(=O)Nc3ccc(S(=O)(=O)N4CCCCCC4)cc3)c2C1=O` has a max response of -1.84%. In the case of `CC(=O)C1=C(O)C(=O)N(c2ccc(Br)cc2)C1c1ccc([N+](=O)[O-])cc1` (stereo not drawn), the max response is reported as -1.92%.
